# According to PubChem BioAssay (EPA / NIEHS):
# “And” between values parts separate entries of the source, which are not always exact repeats. Identical values can stand only once. Records with an inconclusive call do not appear. The source made the active and inactive calls. The calls were made as follows, unless noted: active = hit-call score of the fitted dose curve at least 0.9, where 1 is the maximum; inactive = score below 0.9.
# Assay: CCTE_Harrill_HTTr_Apoptosis_MCF7: CCTE's 6-hour Apoptosis Assessment for the High-Throughput Transcriptomics (HTTr) Platform, in MCF-7 cells cultured in DMEM + 10% fetal bovine serum, Harrill Lab (AID 2284011)
# Summary of the method: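 MCF-7 cells in DMEM + 10% fetal bovine serum were exposed to chemicals for 6 hours over an eight-point dilution series. Caspase-3/7 activation was imaged by high content imaging with CellEvent Caspase 3/7 Green; bidirectional fitting used DMSO as baseline.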
Structure (SMILES),outcome,AC50
Cc1cccc(C)n1,inactive,–
CN(N=O)C(=O)N[C@@H]1[C@@H](O)[C@H](O)[C@@H](CO)O[C@@H]1O,inactive,–
CCCCCCCCn1sc(Cl)c(Cl)c1=O,inactive,–
CCCCCCCCCCCCC[N+](C)(C)Cc1ccccc1,inactive,–
CCN=c1cc2oc3cc(NCC)c(C)cc3c(-c3ccccc3C(=O)OCC)c-2cc1C,–,96.9 nM (active) and 51.2 nM (active)
CC(C)(C)c1cc(CCC(=O)OCC(COC(=O)CCc2cc(C(C)(C)C)c(O)c(C(C)(C)C)c2)(COC(=O)CCc2cc(C(C)(C)C)c(O)c(C(C)(C)C)c2)COC(=O)CCc2cc(C(C)(C)C)c(O)c(C(C)(C)C)c2)cc(C(C)(C)C)c1O,inactive,–
C[C@]12CC[C@H]3C(=CCc4cc(O)ccc43)[C@@H]1CCC2=O,inactive,–
Cc1cc(=O)[nH]c(C(C)C)n1,inactive,–
CCCCC(CC)COC(=O)c1ccc(N(C)C)cc1 (stereo not given),inactive,–
Brc1ccccn1,inactive,–
O=S(=O)(O)c1ccc(Cl)cc1,inactive,–
CSc1ccc(O)cc1C,inactive,–
Cc1ccc(O)c(-n2nc3ccccc3n2)c1,inactive,–
CCCCCCCCCCCCCCCCC,inactive,–
CSc1ccc(Cl)cc1,inactive,–
Cc1cnccn1,inactive,–
CCc1ccc(C)nc1,inactive,–
CCCCCCCCCc1ccc(OCCO)cc1,inactive,–
CCC(Cc1c(I)cc(I)c(N)c1I)C(=O)O (stereo not given),inactive,–
CCN=C1C=CC(=C(c2ccc(N(CC)CC)cc2)c2ccc(N(CC)CC)cc2)c2ccccc21,inactive,–
O=C(c1ccccc1)c1ccc(O)cc1O,inactive,–
CCCCCCCC/C=C\CCCCCCCC(=O)N(C)CC(=O)O,inactive,–
CC(=O)CCC(C)C,inactive,–
CCOC(=O)C1CC(=O)C(=C(O)C2CC2)C(=O)C1 (stereo not given),inactive,–
CN(C)C(C)(C)CO,inactive,–
CC1CCCCC1,inactive,–

# Assay: CCTE_Harrill_HTTr_CellCount_MCF7: CCTE's Cell Proliferation Assessment for the High-Throughput Transcriptomics (HTTr) Platform, Harrill Lab (AID 2284012; active = hit-call score of the fitted dose curve at least 0.9, where 1 is the maximum;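 also: cells exposed to compound for six hours; intended direction is loss of nuclei count meaning fewer cells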)
# Summary of the method: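 Cell count from high-content imaging of Hoechst-labeled nuclei serves as viability/growth readout. Chemicals were applied to MCF-7 cells in eight concentrations for six hours, with fitting in both directions relative to DMSO.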
Structure (SMILES),outcome,AC50
Cc1cccc(C)n1,inactive,–
CN(N=O)C(=O)N[C@@H]1[C@@H](O)[C@H](O)[C@@H](CO)O[C@@H]1O,inactive,–
CCCCCCCCn1sc(Cl)c(Cl)c1=O,inactive,–
CCCCCCCCCCCCC[N+](C)(C)Cc1ccccc1,inactive,–
CCN=c1cc2oc3cc(NCC)c(C)cc3c(-c3ccccc3C(=O)OCC)c-2cc1C,inactive,–
CC(C)(C)c1cc(CCC(=O)OCC(COC(=O)CCc2cc(C(C)(C)C)c(O)c(C(C)(C)C)c2)(COC(=O)CCc2cc(C(C)(C)C)c(O)c(C(C)(C)C)c2)COC(=O)CCc2cc(C(C)(C)C)c(O)c(C(C)(C)C)c2)cc(C(C)(C)C)c1O,inactive,–
C[C@]12CC[C@H]3C(=CCc4cc(O)ccc43)[C@@H]1CCC2=O,inactive,–
Cc1cc(=O)[nH]c(C(C)C)n1,inactive,–
Brc1ccccn1,inactive,–
CSc1ccc(O)cc1C,inactive,–
Cc1ccc(O)c(-n2nc3ccccc3n2)c1,inactive,–
Cc1cnccn1,inactive,–
CCc1ccc(C)nc1,inactive,–
CCCCCCCCCc1ccc(OCCO)cc1,inactive,–
CCN=C1C=CC(=C(c2ccc(N(CC)CC)cc2)c2ccc(N(CC)CC)cc2)c2ccccc21,–,92.2 µM (active)
CCCCCCCC/C=C\CCCCCCCC(=O)N(C)CC(=O)O,inactive,–
CC(=O)CCC(C)C,inactive,–
CN(C)C(C)(C)CO,inactive,–
CC1CCCCC1,inactive,–
